Experiment in all cases: DAPPL (digital affinity profiling via proximity ligation, sequencing); 10 mM Tris-HCl pH 7.5, 50 mM NaCl, 1 mM DTT, 4% glycerol, room temperature, 30 min; GST-TFs on glutathione beads, 16-mer random dsDNA library, 0.1% formaldehyde crosslink after washing; high values mean tight binding
The target of assay [1] is T1, FEV (Homo sapiens, UniProt Q99581 1-238).
T1 sequence: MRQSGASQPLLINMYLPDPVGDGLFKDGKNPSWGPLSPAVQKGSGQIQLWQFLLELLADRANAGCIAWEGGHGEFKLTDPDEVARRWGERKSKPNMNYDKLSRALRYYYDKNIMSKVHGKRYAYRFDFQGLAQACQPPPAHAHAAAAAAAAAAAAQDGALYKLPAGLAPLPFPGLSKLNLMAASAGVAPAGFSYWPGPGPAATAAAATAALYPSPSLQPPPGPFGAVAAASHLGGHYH
To be noted: protein: recombinant; tags: N-terminal GST; dsDNA, one strand shown. The procedure, abridged:
(§1)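 Yeast served to express human transcription factors as GST fusions, which were then captured on glutathione beads and labelled with DNA barcodes. Pooled with a tag-only sample, they were incubated with 200 nmole of a 16-mer random double-stranded DNA library for 30 min at room temperature in Tris/NaCl/DTT/glycerol buffer, washed, crosslinked with 0.1% formaldehyde, ligated by proximity, amplified by PCR and sequenced. Dividing each hexamer's read frequency for a factor by its frequency for the tag-only sample gives the binding signal.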

Assay [2] has as its target ETV5 (Homo sapiens, UniProt P41161 1-510). To be noted: protein: recombinant; tags: N-terminal GST; dsDNA, one strand shown. In outline:
as §1

In assay [3] the target is HSF1 (Homo sapiens, UniProt Q00613 1-529). To be noted: protein: recombinant; tags: N-terminal GST; chain copies: 3; dsDNA, one strand shown. In outline:
as §1

Assay [4] addresses T2, SPIC (Homo sapiens, UniProt Q8N5J4 1-248).
T2 sequence: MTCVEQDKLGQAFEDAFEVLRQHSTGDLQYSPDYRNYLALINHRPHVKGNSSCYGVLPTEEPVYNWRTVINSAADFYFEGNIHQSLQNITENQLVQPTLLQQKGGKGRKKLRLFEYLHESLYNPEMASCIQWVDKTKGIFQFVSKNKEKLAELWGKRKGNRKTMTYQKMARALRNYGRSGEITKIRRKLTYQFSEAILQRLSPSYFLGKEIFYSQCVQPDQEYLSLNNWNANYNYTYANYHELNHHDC
To be noted: protein: recombinant; tags: N-terminal GST; dsDNA, one strand shown. The procedure, abridged:
as §1

In assay [5] the target is ELF4 (Homo sapiens, UniProt Q99607 1-663). The note with it: protein: recombinant; tags: N-terminal GST; dsDNA, one strand shown. In outline: as §1
Chain of ELF4 (Q99607 whole entry): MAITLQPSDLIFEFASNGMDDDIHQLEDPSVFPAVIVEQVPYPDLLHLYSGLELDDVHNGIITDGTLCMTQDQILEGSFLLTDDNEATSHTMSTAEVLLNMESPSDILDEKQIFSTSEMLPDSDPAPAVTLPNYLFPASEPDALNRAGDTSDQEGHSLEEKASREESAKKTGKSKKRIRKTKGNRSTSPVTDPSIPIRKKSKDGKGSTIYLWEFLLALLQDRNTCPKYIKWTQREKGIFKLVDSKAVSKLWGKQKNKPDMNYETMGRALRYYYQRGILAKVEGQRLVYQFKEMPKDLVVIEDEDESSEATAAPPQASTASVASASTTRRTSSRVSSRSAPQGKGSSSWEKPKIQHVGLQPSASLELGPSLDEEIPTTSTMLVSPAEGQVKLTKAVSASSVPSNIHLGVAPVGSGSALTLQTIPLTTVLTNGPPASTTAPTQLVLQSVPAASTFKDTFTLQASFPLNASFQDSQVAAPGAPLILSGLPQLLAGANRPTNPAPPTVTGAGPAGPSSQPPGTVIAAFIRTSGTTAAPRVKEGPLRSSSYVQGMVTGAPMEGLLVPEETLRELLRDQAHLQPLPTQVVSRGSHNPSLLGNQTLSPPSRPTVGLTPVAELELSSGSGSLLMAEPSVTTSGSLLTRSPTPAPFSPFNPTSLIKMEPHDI
Assay [6] concerns the target T3, ELK4 (Homo sapiens, UniProt P28324-2 1-405).
T3 sequence: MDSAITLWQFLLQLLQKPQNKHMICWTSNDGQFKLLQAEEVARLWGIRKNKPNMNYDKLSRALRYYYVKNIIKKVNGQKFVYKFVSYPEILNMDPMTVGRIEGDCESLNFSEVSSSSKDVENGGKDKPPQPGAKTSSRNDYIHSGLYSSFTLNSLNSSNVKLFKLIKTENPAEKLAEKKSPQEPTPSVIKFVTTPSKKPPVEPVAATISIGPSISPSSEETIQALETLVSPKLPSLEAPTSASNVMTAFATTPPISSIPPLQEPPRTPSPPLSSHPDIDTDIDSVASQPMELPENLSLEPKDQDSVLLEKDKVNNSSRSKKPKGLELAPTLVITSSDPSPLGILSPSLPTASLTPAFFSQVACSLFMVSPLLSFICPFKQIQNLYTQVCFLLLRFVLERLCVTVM
To be noted: protein: recombinant; tags: N-terminal GST; dsDNA, one strand shown. In outline:
as §1

In assay [7] the target is T4, ETV2 (Homo sapiens, UniProt O00321 1-342).
T4 sequence: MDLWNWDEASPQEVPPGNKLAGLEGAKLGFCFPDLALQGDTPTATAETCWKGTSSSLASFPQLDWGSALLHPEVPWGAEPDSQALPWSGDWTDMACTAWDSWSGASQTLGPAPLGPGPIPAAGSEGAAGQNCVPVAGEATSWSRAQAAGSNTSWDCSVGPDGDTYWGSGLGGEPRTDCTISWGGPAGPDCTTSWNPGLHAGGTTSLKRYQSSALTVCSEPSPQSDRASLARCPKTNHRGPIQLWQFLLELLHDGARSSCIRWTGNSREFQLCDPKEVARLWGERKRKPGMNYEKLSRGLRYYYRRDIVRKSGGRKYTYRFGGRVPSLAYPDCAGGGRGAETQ
The note with it: protein: recombinant; tags: N-terminal GST; dsDNA, one strand shown. In outline: as §1

Assay [8] has as its target T5, ELF3 (Homo sapiens, UniProt P78545 1-371).
T5 sequence: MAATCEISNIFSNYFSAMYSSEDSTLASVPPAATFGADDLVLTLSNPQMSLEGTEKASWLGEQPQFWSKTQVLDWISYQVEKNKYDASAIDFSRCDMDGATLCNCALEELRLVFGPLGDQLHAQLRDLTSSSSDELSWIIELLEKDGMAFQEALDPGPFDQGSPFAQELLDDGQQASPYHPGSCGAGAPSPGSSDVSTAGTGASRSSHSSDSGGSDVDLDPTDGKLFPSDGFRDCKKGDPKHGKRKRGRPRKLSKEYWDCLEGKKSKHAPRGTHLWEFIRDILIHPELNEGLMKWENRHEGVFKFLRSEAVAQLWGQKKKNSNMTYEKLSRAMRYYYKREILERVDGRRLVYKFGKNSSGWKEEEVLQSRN
The note with it: protein: recombinant; tags: N-terminal GST; dsDNA, one strand shown. In outline:
as §1

The target in assay [9] is CRX (Homo sapiens, UniProt O43186 1-299). To be noted: protein: recombinant; tags: N-terminal GST; dsDNA, one strand shown. The procedure, abridged: as §1
Chain of CRX (O43186 whole entry): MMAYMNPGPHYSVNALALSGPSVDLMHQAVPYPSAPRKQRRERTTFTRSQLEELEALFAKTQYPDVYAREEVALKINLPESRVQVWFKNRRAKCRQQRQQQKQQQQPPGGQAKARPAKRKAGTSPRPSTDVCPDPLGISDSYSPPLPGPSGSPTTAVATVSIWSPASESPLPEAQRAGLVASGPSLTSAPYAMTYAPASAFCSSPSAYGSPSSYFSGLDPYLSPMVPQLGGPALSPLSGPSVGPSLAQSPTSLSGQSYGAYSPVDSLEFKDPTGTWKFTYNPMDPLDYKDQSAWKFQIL
For assay [10], the target named is ETV1 (Homo sapiens, UniProt P50549 1-477). To be noted: protein: recombinant; tags: N-terminal GST; dsDNA, one strand shown. In outline: as §1
Chain of ETV1 (P50549 whole entry): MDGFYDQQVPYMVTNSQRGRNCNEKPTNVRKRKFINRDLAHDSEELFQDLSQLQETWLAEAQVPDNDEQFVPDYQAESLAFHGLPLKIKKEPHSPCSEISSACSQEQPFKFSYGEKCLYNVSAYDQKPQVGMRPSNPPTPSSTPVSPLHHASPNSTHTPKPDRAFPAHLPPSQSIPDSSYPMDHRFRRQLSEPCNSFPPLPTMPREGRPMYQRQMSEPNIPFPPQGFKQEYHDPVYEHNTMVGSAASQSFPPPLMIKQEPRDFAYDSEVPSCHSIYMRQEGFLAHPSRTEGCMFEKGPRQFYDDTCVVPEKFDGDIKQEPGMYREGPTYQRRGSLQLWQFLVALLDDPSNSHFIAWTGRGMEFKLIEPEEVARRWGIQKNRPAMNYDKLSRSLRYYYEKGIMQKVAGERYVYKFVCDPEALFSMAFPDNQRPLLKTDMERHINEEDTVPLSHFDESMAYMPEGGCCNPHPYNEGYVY

Chain of HSF1 (Q00613 whole entry): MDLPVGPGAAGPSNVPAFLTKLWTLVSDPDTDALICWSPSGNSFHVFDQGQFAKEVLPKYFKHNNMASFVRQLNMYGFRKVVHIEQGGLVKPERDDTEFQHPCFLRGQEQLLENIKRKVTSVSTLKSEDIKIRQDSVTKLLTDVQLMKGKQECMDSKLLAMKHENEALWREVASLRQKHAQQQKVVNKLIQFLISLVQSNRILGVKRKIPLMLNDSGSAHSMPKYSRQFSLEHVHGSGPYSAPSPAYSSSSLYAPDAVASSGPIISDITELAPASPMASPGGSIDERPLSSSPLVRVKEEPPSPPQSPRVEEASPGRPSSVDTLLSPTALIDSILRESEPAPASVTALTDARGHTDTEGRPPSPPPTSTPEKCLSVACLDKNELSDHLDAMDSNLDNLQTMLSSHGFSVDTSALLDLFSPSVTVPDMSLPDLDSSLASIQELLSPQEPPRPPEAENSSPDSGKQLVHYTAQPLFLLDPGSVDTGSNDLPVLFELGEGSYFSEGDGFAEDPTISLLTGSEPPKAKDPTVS
Chain of ETV5 (P41161 whole entry): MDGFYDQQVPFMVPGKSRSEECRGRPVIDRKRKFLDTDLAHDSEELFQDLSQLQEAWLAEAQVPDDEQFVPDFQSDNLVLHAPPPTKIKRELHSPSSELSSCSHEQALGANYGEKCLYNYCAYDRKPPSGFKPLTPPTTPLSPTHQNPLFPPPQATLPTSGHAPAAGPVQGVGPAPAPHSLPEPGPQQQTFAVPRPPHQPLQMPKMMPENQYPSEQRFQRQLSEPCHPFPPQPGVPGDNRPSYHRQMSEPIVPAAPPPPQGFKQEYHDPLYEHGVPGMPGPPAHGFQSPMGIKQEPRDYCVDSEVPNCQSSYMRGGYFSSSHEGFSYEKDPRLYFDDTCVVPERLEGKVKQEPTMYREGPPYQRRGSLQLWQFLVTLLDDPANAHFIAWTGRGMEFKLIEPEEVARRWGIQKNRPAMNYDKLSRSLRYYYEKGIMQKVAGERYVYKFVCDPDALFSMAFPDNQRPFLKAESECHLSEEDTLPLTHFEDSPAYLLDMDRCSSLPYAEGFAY

On to TTGCAA, for which the binding signal in [1] was 1.12 fold enrichment (6-mer frequency, TF over GST control); in [2], 1.17 fold enrichment (6-mer frequency, TF over GST control); in [3] it was 1.07 fold enrichment (6-mer frequency, TF over GST control); in assay [4] it was 1.09 fold enrichment (6-mer frequency, TF over GST control); in [5], 1.19 fold enrichment (6-mer frequency, TF over GST control); in [6], 1.21 fold enrichment (6-mer frequency, TF over GST control). Besides, the binding signal is 1.22 fold enrichment (6-mer frequency, TF over GST control) in assay [7]; 1.13 fold enrichment (6-mer frequency, TF over GST control) in assay [8]; 1.12 fold enrichment (6-mer frequency, TF over GST control) in assay [9]; 1.27 fold enrichment (6-mer frequency, TF over GST control) in [10].
As to CGTCTC, the binding signal in [1] was 1.46 fold enrichment (6-mer frequency, TF over GST control); in assay [2], 1.46 fold enrichment (6-mer frequency, TF over GST control); in [3], 1.42 fold enrichment (6-mer frequency, TF over GST control); in assay [4] it was 1.47 fold enrichment (6-mer frequency, TF over GST control); in assay [5], 1.55 fold enrichment (6-mer frequency, TF over GST control); in assay [6] it was 1.49 fold enrichment (6-mer frequency, TF over GST control). Also, the binding signal was 1.27 fold enrichment (6-mer frequency, TF over GST control) in [7]; 1.46 fold enrichment (6-mer frequency, TF over GST control) in assay [8]; 1.18 fold enrichment (6-mer frequency, TF over GST control) in assay [9]; 1.43 fold enrichment (6-mer frequency, TF over GST control) in [10].
Turning to TTTGAG, the binding signal in [1] was 1.03 fold enrichment (6-mer frequency, TF over GST control); in assay [2], 1.02 fold enrichment (6-mer frequency, TF over GST control); in assay [3], 1.1 fold enrichment (6-mer frequency, TF over GST control); in assay [4] it was 1.36 fold enrichment (6-mer frequency, TF over GST control); in [5], 1.02 fold enrichment (6-mer frequency, TF over GST control); in assay [6], 1.23 fold enrichment (6-mer frequency, TF over GST control). In addition, the binding signal in assay [7] is 1.04 fold enrichment (6-mer frequency, TF over GST control); in [8] it was 1.08 fold enrichment (6-mer frequency, TF over GST control); in assay [9] it was 1.23 fold enrichment (6-mer frequency, TF over GST control); in assay [10] it was 1.14 fold enrichment (6-mer frequency, TF over GST control).
For the sequence TGATCC, the binding signal was 1.29 fold enrichment (6-mer frequency, TF over GST control) in assay [1]; 1.3 fold enrichment (6-mer frequency, TF over GST control) in [2]; 1.65 fold enrichment (6-mer frequency, TF over GST control) in assay [3]; 1.32 fold enrichment (6-mer frequency, TF over GST control) in assay [4]; 1.28 fold enrichment (6-mer frequency, TF over GST control) in assay [5]; 1.26 fold enrichment (6-mer frequency, TF over GST control) in [6]. Besides, the binding signal in assay [7] is 1.09 fold enrichment (6-mer frequency, TF over GST control); in assay [8], 1.1 fold enrichment (6-mer frequency, TF over GST control); in [9], 2.2 fold enrichment (6-mer frequency, TF over GST control); in assay [10], 1.27 fold enrichment (6-mer frequency, TF over GST control).
TTTTTA: the binding signal is 1.34 fold enrichment (6-mer frequency, TF over GST control) in assay [1]; 1.3 fold enrichment (6-mer frequency, TF over GST control) in assay [2]; 1.42 fold enrichment (6-mer frequency, TF over GST control) in assay [3]; 1.32 fold enrichment (6-mer frequency, TF over GST control) in [4]; 1.34 fold enrichment (6-mer frequency, TF over GST control) in assay [5]; 1.37 fold enrichment (6-mer frequency, TF over GST control) in assay [6]. Besides, the binding signal is 1.38 fold enrichment (6-mer frequency, TF over GST control) in assay [7]; 1.43 fold enrichment (6-mer frequency, TF over GST control) in assay [8]; 1.65 fold enrichment (6-mer frequency, TF over GST control) in assay [9]; 1.32 fold enrichment (6-mer frequency, TF over GST control) in [10].
For the sequence TTGCGG, the binding signal in [1] is 1.19 fold enrichment (6-mer frequency, TF over GST control); in assay [2], 1.36 fold enrichment (6-mer frequency, TF over GST control); in assay [3] it was 1.04 fold enrichment (6-mer frequency, TF over GST control); in assay [4], 1.47 fold enrichment (6-mer frequency, TF over GST control); in assay [5], 1.3 fold enrichment (6-mer frequency, TF over GST control); in [6], 1.2 fold enrichment (6-mer frequency, TF over GST control). For the same sequence, the binding signal in assay [7] is 1.31 fold enrichment (6-mer frequency, TF over GST control); in assay [8] it was 1.42 fold enrichment (6-mer frequency, TF over GST control); in assay [9], 1.05 fold enrichment (6-mer frequency, TF over GST control); in [10], 1.27 fold enrichment (6-mer frequency, TF over GST control).
In the case of CTACCC, the binding signal in [1] was 1.26 fold enrichment (6-mer frequency, TF over GST control); in assay [2], 1.28 fold enrichment (6-mer frequency, TF over GST control); in [3], 1.04 fold enrichment (6-mer frequency, TF over GST control); in assay [4] it was 1.47 fold enrichment (6-mer frequency, TF over GST control); in assay [5], 1.36 fold enrichment (6-mer frequency, TF over GST control); in [6] it was 1.23 fold enrichment (6-mer frequency, TF over GST control). For the same sequence, the binding signal in assay [7] is 1.29 fold enrichment (6-mer frequency, TF over GST control); in [8], 1.3 fold enrichment (6-mer frequency, TF over GST control); in assay [9], 1.08 fold enrichment (6-mer frequency, TF over GST control); in assay [10], 1.26 fold enrichment (6-mer frequency, TF over GST control).
TGTTTG: the binding signal in [1] is 1.21 fold enrichment (6-mer frequency, TF over GST control); in assay [2], 1.23 fold enrichment (6-mer frequency, TF over GST control); in assay [3], 1.06 fold enrichment (6-mer frequency, TF over GST control); in assay [4], 1.29 fold enrichment (6-mer frequency, TF over GST control); in [5], 1.36 fold enrichment (6-mer frequency, TF over GST control); in assay [6], 1.38 fold enrichment (6-mer frequency, TF over GST control). In addition, the binding signal was 1.14 fold enrichment (6-mer frequency, TF over GST control) in assay [7]; 1.46 fold enrichment (6-mer frequency, TF over GST control) in assay [8]; 1.08 fold enrichment (6-mer frequency, TF over GST control) in assay [9]; 1.38 fold enrichment (6-mer frequency, TF over GST control) in assay [10].
